# c-Myc SMM: binders of human c-Myc, primary screen, biochemical, small molecule microarray, anti-His fluorescence | Myc proto-oncogene protein (Homo sapiens), P01106 | His-c-Myc binding | calls only | 17,000 tested, 1.5% active | AID 624141, 2012;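 active = spot fluorescence over background with P-value below 7% in all four replicate spots, showing protein binding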;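 note: score is binary with 100 for all four spots passing and 0 otherwise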
# NFkB SMM: binders of NF-kB p50 subunit, primary screen, biochemical, small molecule microarray, anti-His fluorescence; Nuclear factor NF-kappa-B p105 subunit (Homo sapiens), P19838; anti-His fluorescence binding; calls only; 17,000 tested, 1.3% active; AID 624139, 2012;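 active = spot fluorescence over background significantly raised, with a chance value under 7% in all four replicate spots of the compound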;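 note: probe protein is his-tagged human p50 processed subunit at 1 µg/ml; raw spot fluorescence signals with no normalization applied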
# mut p53 SMM: binders of human mutant p53, primary screen, biochemical, small molecule microarray, anti-GST fluorescence. small molecule microarray binding. calls only. 17,000 tested, 0.4% active. AID 624136, 2012;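 active = compounds whose four printed spots each glow above background more than chance allows, each with a p-value under 7%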
# STAT3 SMM: STAT3 binders, primary screen, biochemical, small molecule microarray, single point, set 2; calls only; 17,000 tested, 0.2% active; Signal transducer and activator of transcription 3 (Homo sapiens), P40763; His-STAT3 binding, anti-His fluorescence;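 active = compounds whose four printed spots each show fluorescence over background unusually high for their array block, chance value under 7%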
# * marks the source's active call; other numbers are inactive results; i = inactive; + = active, no number. The list is not random: actives were taken first. Their share in the collection is about 2.5%.
SMILES,c-Myc SMM,NFkB SMM,mut p53 SMM,STAT3 SMM
C[N+]1=Cc2cc3c(cc2CC1)OCO3,i,i,i,i
CC(CO)NC(=O)C1C=C2c3cccc4[nH]cc(c34)CC2N(C)C1 (stereo unspecified),+,i,i,i
CCN1C[C@]2(COC)CCC(OC)[C@@]34C5C[C@]6(O)[C@H](OC(=O)c7ccc(OC)cc7)C5[C@@](OC(C)=O)(C[C@H]6OC)[C@@H]([C@H](OC)C23)[C@@H]14 (stereo partly specified),i,i,i,i
Cc1cc(SCc2sc(-c3ccc(C(F)(F)F)c(F)c3)nc2C)ccc1OCC(=O)O,+,i,i,i

# Screens: PubChem BioAssay, Broad Institute
